# PubChem BioAssay
# “And” between values parts separate entries of the source, which are not always exact repeats. Identical values can stand only once. Inconclusive results are not listed. For part of these data: Results with a measured potency or affinity are listed apart. The source made the active and inactive calls. Unless noted, the rule behind the calls is not given here.
# How the values were obtained:
# [1] = polyglutamine-triggered caspase-3 activation inhibitors, cell-based (AID 1583); conditions: polyglutamine-induced caspase-3 activation, cell assay; stronger effect = higher value;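 tested at 10 µM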
# [2] = suppressors of polyQ aggregation in yeast, 75Q-TubU reporter (AID 1593); conditions: Yeast 75Q polyglutamine aggregation reporter
# [3] = rescue of polyQ-huntingtin neuronal dysfunction in worms, whole organism, C. elegans mechanosensory neurons, N-terminal huntingtin (AID 1599); conditions: touch response, stronger effect = higher value
# [4] = inhibitors of mitochondrial cytochrome c release, biochemical, purified mitochondria (AID 1603); conditions: stronger effect = lower value;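 note: mouse liver mitochondria challenged with calcium chloride; signal normalized to the plate average as 100%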
# [5] = inhibitors of polyQ protein aggregation (AID 1604); conditions: polyglutamine-induced protein aggregation inhibition assay; stronger effect = higher value; tested at 2.5 µM
# [6] = enhancers of glutamate uptake in motor neurons, MN-1 cell line (AID 1612); conditions: MN-1 motor neuron cells, stronger effect = higher value;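 note: tested at 1 µM final; 0% = mean of DMSO vehicle wells on each plate; positive means more glutamate uptake than control and negative means less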
# [7] = suppressors of polyglutamine aggregation in yeast, 75Q-TubH (AID 1616); conditions: S. cerevisiae 75Q-TubH polyglutamine aggregation suppression; stronger effect = higher value
# [8] = circadian clock period modulators, cell-based, LOPAC library, luminescence reporter (AID 2774); conditions: circadian reporter cells, at 7 µM, actives lie on both sides;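 note: values are relative to mean of DMSO wells on each plate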
# [9] = test system: Hepatitis C virus NS3 helicase; assay: HCV NS3 helicase inhibitors, primary screen, biochemical, fluorescence polarization, LOPAC1280 library (AID 687035; in the data active = inhibition above about 37%); conditions: Purified HCV NS3 helicase, Cy5-dT15 ssDNA binding fluorescence polarization; stronger effect = higher value; concentration not given here
# [10] = Cy5 fluorescence quenching or enhancement artefacts, artefact control for HCV NS3 helicase inhibitor project, biochemical, LOPAC1280 (AID 687037); conditions: Cy5-DNA-NS3h complex fluorescence interference counterscreen
# [11] = growth inhibition of DIPG glioma cells, dose response, cell-based, JHH-DIPG-1, MIPE4.0, CellTiter-Glo, qHTS (AID 1347062; cut-off not given, nearly all actives have AC50 up to about 27 µM;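 for AC50: cells exposed to compound for two days before readout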); conditions: JHH-DIPG-1 viability, CellTiter-Glo ATP luminescence
# [12] = phospholipid biosynthesis inhibitors in animal cells, primary screen, cell-based, LOPAC library, screen 4 (AID 1347384); conditions: phospholipid biosynthesis inhibition screen, at 10 µM
# [13] = ICB984 medulloblastoma cell growth inhibition, synergistic combos for chromothripsis tumors, cisplatin or BGB combos (AID 1671451); conditions: ICB984 medulloblastoma cells, drug combinations, stronger effect = higher value;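 note: cells exposed for 96 hours before readout; 0% = vehicle DMSO and 100% = killing by high DMSO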
# F380Y = assay: modulators of BK channel variants, profiling panel, selectivity assay, cell-based, U2OS BacMam, thallium flux, beta subunits (AID 1259406;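 active = thallium flux through the channel raised or lowered by more than 3 SD from vehicle-only wells, actives on both sides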;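 note: initial slope of Thallos dye fluorescence rise after thallium is added; log ratio against the mean of 0.3% DMSO vehicle wells on the same plate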); conditions: at 30 µM
# F380Y/beta2Delta = assay: as above; conditions: at 30 µM
# [14] = target: Calcium-activated potassium channel subunit alpha-1 (Homo sapiens) + Leucine-rich repeat-containing protein 26 (Homo sapiens) (UniProt Q12791+Q2I0M4); assay: as above; conditions: F380Y/Slo1WT/gamma1, at 30 µM
# Chain of Calcium-activated potassium channel subunit alpha-1 (Homo sapiens) + Leucine-rich repeat-containing protein 26 (Homo sapiens) (Q2I0M4 whole entry, looked up, one chain of several): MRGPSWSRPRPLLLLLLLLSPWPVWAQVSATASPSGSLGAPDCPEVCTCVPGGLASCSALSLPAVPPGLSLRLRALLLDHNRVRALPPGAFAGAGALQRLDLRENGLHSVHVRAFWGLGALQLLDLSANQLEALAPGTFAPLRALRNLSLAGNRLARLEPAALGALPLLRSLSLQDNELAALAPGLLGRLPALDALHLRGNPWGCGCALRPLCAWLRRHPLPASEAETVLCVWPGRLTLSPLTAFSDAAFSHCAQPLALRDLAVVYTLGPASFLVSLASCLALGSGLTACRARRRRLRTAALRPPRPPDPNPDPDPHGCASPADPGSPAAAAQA
# R275C = assay: as above; conditions: at 30 µM
# R275C/beta1 = assay: as above; conditions: at 30 µM
# R275C/beta2Delta = assay: as above; conditions: at 30 µM
# [15] = test system: Aerobactin synthetase IucA (Klebsiella pneumoniae); assay: IucA aerobactin synthetase inhibitors, biochemical, Tocris library, absorbance (AID 1345561); conditions: purified IucA enzyme assay, absorbance (OD) read-out; stronger effect = lower value;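 tested at 8 µM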;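 note: 100% = enzyme without compound and 0% = no enzyme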
structure (smiles),measurement,setting,value
O=P1(N(CCCl)CCCl)NCCCO1 (stereo not given),inhibition,[1],-14.8%
same,score,[2],0.77
same,rescue above control,[3],-5.6
same,cytochrome c release ratio,[4],1
same,inhibition of aggregation,[5],69.7%
same,glutamate uptake change,[6],-7.13%
same,aggregation suppression score,[7],1.14
same,period change,[8],0.185 h (inactive)
same,inhibition,[9],-3% (inactive)
same,fluorescence ratio (interference),[10],1 (inactive)
same,outcome,[11],inactive
same,outcome,[12],inactive
same,inhibition,"[13]; BGB IC20 combo, at 0.005 µM",-3.81% and -12.8%
same,inhibition,"[13]; BGB IC40 combo, at 0.005 µM",-4.33% and -15%
same,inhibition,"[13]; BGB IC40 combo, at 0.05 µM",-3.91% and -28.7%
same,inhibition,[13]; at 0.5 µM,-31.6% (inactive) and -25.4% (inactive)
same,inhibition,"[13]; cisplatin combo, at 0.05 µM",-7.65% and -28.7%
same,inhibition,"[13]; cisplatin combo, at 0.5 µM",-40.7% and -25.4%
same,inhibition,"[13]; cisplatin combo, at 5 µM",-21.7% and -28.6%
same,inhibition,"[13]; measured here: 5 uM single agent, at 5 µM",6.31% and -15%
same,log fold change Tl+ flux,F380Y,-0.0772 (inactive)
same,log fold change Tl+ flux,F380Y/beta2Delta,-0.037 (inactive)
same,log fold change Tl+ flux,[14],0.0114 (inactive)
same,log fold change Tl+ flux,R275C,-0.0233 (inactive)
same,log fold change Tl+ flux,R275C/beta1,0.00892 (inactive)
same,log fold change Tl+ flux,R275C/beta2Delta,-0.0421 (inactive)
NCCc1ccc(O)cc1,inhibition,[1],-15.4%
same,score,[2],1.21
same,rescue above control,[3],-11.7
same,cytochrome c release ratio,[4],0.71
same,inhibition of aggregation,[5],39.2%
same,glutamate uptake change,[6],-2.56%
same,aggregation suppression score,[7],1.19
same,period change,[8],0.035 h (inactive)
same,inhibition,[9],-3% (inactive)
same,fluorescence ratio (interference),[10],1 (inactive)
same,outcome,[12],inactive
COc1ccc(Cc2nccc3cc(OC)c(OC)cc23)cc1OC,inhibition,[1],3.42%
same,score,[2],1.48
same,rescue above control,[3],14.9
same,cytochrome c release ratio,[4],1.07
same,inhibition of aggregation,[5],46.4%
same,glutamate uptake change,[6],-13.9%
same,aggregation suppression score,[7],1.65
same,period change,[8],-0.02 h (inactive)
same,inhibition,[9],-1% (inactive)
same,fluorescence ratio (interference),[10],1 (inactive)
CC(C)(C)NCC(O)c1cc(Cl)c(N)c(Cl)c1 (stereo not given),inhibition,[1],5.01%
same,score,[2],1.52
same,rescue above control,[3],-3.16
same,cytochrome c release ratio,[4],1.06
same,inhibition of aggregation,[5],29.4%
same,glutamate uptake change,[6],-4.4%
same,aggregation suppression score,[7],1.64
CCCCCCCCC(=O)NCc1ccc(O)c(OC)c1,period change,[8],0.08 h (inactive)
CC(=O)[O][Hg][c]1ccccc1,score,[2],-0.45
same,rescue above control,[3],0
same,cytochrome c release ratio,[4],1.06
same,inhibition of aggregation,[5],-25.5%
same,glutamate uptake change,[6],-17.8%
same,aggregation suppression score,[7],-0.131
CCC1(CC)C(=O)C=CNC1=O,inhibition,[1],13.3% and -20.6%
same,score,[2],0.96 and 1.19
same,rescue above control,[3],1.62 and 19.3
same,cytochrome c release ratio,[4],1.06 and 0.67
same,inhibition of aggregation,[5],63.5% and 88.5%
same,glutamate uptake change,[6],-11.1% and -15%
same,aggregation suppression score,[7],0.581 and 1.33
Clc1ccc(C(OCCN2CCCCC2)c2ccccc2)cc1 (stereo not given),inhibition,[1],4.2%
same,score,[2],1.14
same,cytochrome c release ratio,[4],1.33
same,inhibition of aggregation,[5],66.7%
same,glutamate uptake change,[6],29.4%
same,aggregation suppression score,[7],1.4
c1ccc2c(c1)sc1ccccc12,inhibition,[1],11%
same,score,[2],-0.17
same,rescue above control,[3],18.8
same,cytochrome c release ratio,[4],0.98
same,inhibition of aggregation,[5],65.4%
same,glutamate uptake change,[6],-0.7%
same,aggregation suppression score,[7],0.0947
NCCc1cc(O)c(O)cc1O,inhibition,[1],18.9%
same,score,[2],1.88
same,rescue above control,[3],-4.94
same,cytochrome c release ratio,[4],0.92
same,inhibition of aggregation,[5],55.6%
same,glutamate uptake change,[6],-13.1%
same,aggregation suppression score,[7],1.41
Oc1ccc(Cl)cc1,inhibition,[1],-57%
same,score,[2],0.2
same,rescue above control,[3],0.9
same,cytochrome c release ratio,[4],0.97
same,inhibition of aggregation,[5],31.7%
same,glutamate uptake change,[6],4.5%
same,aggregation suppression score,[7],0.223
N[C@@H]1C[C@H]1c1ccccc1,remaining activity,[15],124% (inactive)
same,outcome,[11],inactive
NC(=O)CN1CCCC1=O,inhibition,[1],13.3%
same,score,[2],1.12
same,rescue above control,[3],-11
same,cytochrome c release ratio,[4],0.79
same,inhibition of aggregation,[5],1.59%
same,glutamate uptake change,[6],-1.66%
same,aggregation suppression score,[7],1.37
same,period change,[8],0.015 h (inactive)
same,inhibition,[9],-4% (inactive)
same,fluorescence ratio (interference),[10],1 (inactive)
same,outcome,[12],inactive
C[C@@H]1O[C@@H](O[C@H]2C[C@@H](O)[C@]3(CO)[C@H]4[C@H](O)C[C@]5(C)[C@@H](C6=CC(=O)OC6)CC[C@]5(O)[C@@H]4CC[C@]3(O)C2)[C@H](O)[C@H](O)[C@H]1O,period change,[8],-0.18 h (inactive)
same,inhibition,[9],-4% (inactive)
same,fluorescence ratio (interference),[10],1 (inactive)
same,AC50,[11],6.62 nM (active)
same,outcome,[12],inactive
CNC(C)(C)Cc1ccccc1,inhibition,[1],-8.9%
same,score,[2],1.71
same,rescue above control,[3],-1.26
same,cytochrome c release ratio,[4],1.14
same,inhibition of aggregation,[5],68.2%
same,glutamate uptake change,[6],3.05%
same,aggregation suppression score,[7],1.35
